High-throughput results: PubChem BioAssay, several laboratories
Rows were chosen to be rich in hits. Some 2.8% of all compounds tested hit in one or more screens of this group.
SENP7 block = inhibitors of human SENP7 protease; Q9BQF6; AID 434973; inhibition, % at 5 µM; recombinant SENP7, Z-RLRGG-aminoluciferin luminescence, 40 min; actives 1.5% (n = 330,000);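 active = inhibition above about 50% at the single test dose, limit read from the data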;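 also: plate controls were DMSO with enzyme for no effect and no enzyme buffer wells for full effect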
SENP6 inh = SENP6 protease inhibition. AID 2599. Recombinant SENP6 catalytic domain, aminoluciferin luminescence. actives 1.8% (n = 330,000). inhibition, % at 10 µM;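 active = inhibition above about 50% at the single tested dose, limit read from the data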;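 also: plate controls were DMSO wells with enzyme for no effect and DMSO wells lacking enzyme for full effect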
Target sequence (Q9GZR1 628-1112 limits assumed): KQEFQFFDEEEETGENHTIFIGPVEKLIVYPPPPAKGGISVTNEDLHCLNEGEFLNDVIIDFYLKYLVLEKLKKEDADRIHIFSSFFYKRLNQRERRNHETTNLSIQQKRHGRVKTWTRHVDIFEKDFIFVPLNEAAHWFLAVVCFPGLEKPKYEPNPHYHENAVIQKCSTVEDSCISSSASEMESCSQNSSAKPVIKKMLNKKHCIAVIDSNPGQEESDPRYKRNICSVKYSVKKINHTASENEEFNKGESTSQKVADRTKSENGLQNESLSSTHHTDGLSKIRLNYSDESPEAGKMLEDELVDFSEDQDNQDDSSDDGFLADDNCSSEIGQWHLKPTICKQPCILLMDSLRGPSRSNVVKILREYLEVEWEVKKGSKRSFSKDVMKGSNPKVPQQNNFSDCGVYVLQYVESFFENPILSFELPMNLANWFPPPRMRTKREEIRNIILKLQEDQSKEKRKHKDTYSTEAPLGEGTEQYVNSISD
SENP8 block-1 = blocks the human protease SENP8; Q96LD8; purified SENP8, Z-RLRGG-aminoluciferin cleavage, luminescence; inhibition, % at 10 µM; actives 1.2% (n = 330,000); AID 2540; in the data active = inhibition above about 50%
SENP8 block-2 = SENP8 (human) protease inhibition; recombinant SENP8, Nedd8 substrate fluorescence; inhibition, % at 20 µM; actives 0.64% (n = 360,000); AID 602440; in the data active = inhibition mostly above about 40%, no sharp cut-off; inactive = mostly below about 27%
Platelet DG rel = modulates dense granule release in human platelets | inhibition, %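 (compounds screened at 7.5 µM in platelet-rich plasma)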 | actives 0.22% (n = 300,000) | human platelet-rich plasma, SFLLRN dense granule ATP release, luminescence | AID 1663;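 active = mean replicate score, as percent of positive control, at or above 50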
HSP90 inh = HSP90 refolding inhibition in rabbit reticulocyte lysate; luciferase refolding luminescence, 3 h; inhibition, % at 5.6 µM; actives 0.91% (n = 290,000);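 active = inhibition above the screen-wide mean plus 3 SD, computed separately per campaign, cut at about 16% in these data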;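 also: 0% = DMSO wells and 100% = 60 µM geldanamycin wells; inhibitors lower the luminescence because luciferase stays unfolded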
SENP8 conf = confirmation of human SENP8 protease inhibitors | shares compounds with SENP7 block | Recombinant SENP8, Z-RLRGG-aminoluciferin luminescence, 60 min | inhibition, % at 12.5 µM | actives 40% (n = 6,200);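 active = mean inhibition across replicates above about 50%, limit read from the data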
SENP6 conf = human SENP6 inhibition, confirmed; shares compounds with SENP7 block; recombinant SENP6, Z-RLRGG-aminoluciferin luminescence; inhibition, % at 12.5 µM; actives 58% (n = 6,200)
SENP7 conf = human SENP7 inhibition, confirmed | recombinant SENP7, Z-RLRGG-aminoluciferin luminescence, 40 min | AID 488917 | shares compounds with SENP7 block | actives 69% (n = 6,200) | inhibition, % at 12.5 µM
Casp3 SENP sel = selectivity test for SENP inhibitors: human caspase-3 inhibition. AID 488918. actives 60% (n = 6,200). inhibition, % at 12.5 µM. purified caspase-3, Z-DEVD-aminoluciferin luminescence, 60 min. shares compounds with SENP7 block;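 active = mean inhibition above about 50%, limit read from the data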;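 also: plate controls were enzyme with DMSO for no effect and wells without caspase-3 for full effect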
Target sequence (P42574 28-227 limits assumed): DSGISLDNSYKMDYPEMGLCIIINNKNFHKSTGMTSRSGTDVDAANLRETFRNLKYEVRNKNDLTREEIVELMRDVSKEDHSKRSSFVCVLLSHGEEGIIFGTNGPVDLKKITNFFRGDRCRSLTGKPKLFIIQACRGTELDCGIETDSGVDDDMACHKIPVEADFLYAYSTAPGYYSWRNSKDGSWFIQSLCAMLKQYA
SENP luc ctr = interferes with luciferase luminescence in SENP counter-screen. shares compounds with SENP7 block. Pre-incubated SENP8/Z-RLRGG-aminoluciferin, luciferase luminescence interference. inhibition, % at 12.5 µM. actives 39% (n = 6,200). AID 488919;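 active = mean inhibition above about 50% when retested at one dose, limit read from the data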;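 also: plate controls were DMSO wells with completed reaction for no effect and substrate without enzyme for full effect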
The depositor's hits bear a star; · = no result shown.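 The calls were made as follows, unless noted: active = mean inhibition above about 50% in the one-dose retest (limit read from the data); inactive = the rest.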

SMILES | SENP7 block | SENP6 inh | SENP8 block-1 | SENP8 block-2 | Platelet DG rel | HSP90 inh | SENP8 conf | SENP6 conf | SENP7 conf | Casp3 SENP sel | SENP luc ctr
CC(Cc1ccccc1)NC(=O)CCCN1C(=O)c2ccccc2C1=O (stereo unspecified) | 5 | -18 | -1 | 17 | 4 | -2 | · | · | · | · | ·
COc1ccc2c(c1)c(C(C)=O)c(C)n2-c1ccccc1OC | -8 | -4 | -4 | -29 | -13 | · | · | · | · | · | ·
CN(c1ccccc1C(=O)Nc1ccccc1-c1ccccc1)S(C)(=O)=O | -2 | -13 | -7 | 17 | -5 | -5 | · | · | · | · | ·
COc1cccc(-c2nc3n(n2)CCc2ccccc2-3)c1 | · | · | · | 17 | · | · | · | · | · | · | ·
O=c1c2ccccc2nnn1COc1cccc(Cl)c1 | 35 | 58* | 36 | 4 | 10 | 0 | 14 | 58* | 48 | 49 | 2
COc1ccc(C(=O)NC(CCSC)C(=O)N2CCCCCC2)cc1 (stereo unspecified) | 10 | 10 | 5 | 8 | -8 | -1 | · | · | · | · | ·
CO/N=C/c1ccc(Sc2ccc(C)cc2)c([N+](=O)[O-])c1 | 2 | -6 | -4 | 32 | 0 | 2 | · | · | · | · | ·
Cc1cccc2c(N=Nc3ccccc3)c(O)[nH]c12 | 54* | -3 | -9 | 19 | 4 | -1 | 12 | 13 | 35 | 12 | 7
Cc1nc2sc(-c3ccccc3)nn2c(=O)c1Br | 73* | 75* | 60* | -30 | 1 | 0 | 48 | 33 | 42 | 61* | 11
Cn1cccc1C(=O)C(=O)Nc1ccc(F)c(F)c1 | 83* | 89* | 80* | 8 | 24 | -8 | 43 | 39 | 77* | 53* | 42
Fc1ccccc1COc1ccc(C(=S)N2CCCC2)cc1 | 48 | 58* | 64* | 8 | 3 | 2 | 45 | 35 | 60* | 26 | 32
CSc1ccc(Cl)c(C(=O)Nc2ccc(Cl)cn2)c1 | -6 | -12 | -7 | 7 | -4 | 3 | · | · | · | · | ·
COc1ccc2nc(NC(=O)c3cccnc3SC)sc2c1 | 85* | 93* | 71* | -287 | 5 | -4 | 78* | 77* | 93* | 72* | 46
CC1CCCCC1NC(=O)COc1ncnc2sccc12 (stereo unspecified) | · | · | · | 10 | · | · | · | · | · | · | ·
O=C(NC(=S)/C(=C1\CCCCCN1)[N+](=O)[O-])c1ccccc1 | 60* | 60* | 57* | 14 | · | · | 77* | 71* | 93* | 74* | 10
Cc1ccc(N(C(=O)c2csnn2)C(C(=O)NC2CCCCC2)c2cccnc2)cc1 (stereo unspecified) | -5 | -2 | 3 | 12 | -15 | -1 | · | · | · | · | ·
CSc1nc2ccc(NC(=O)c3ccc(F)c(F)c3)cc2s1 | 74* | 56* | 45 | -20 | 4 | -1 | 20 | 44 | 28 | 23 | 8
Cn1c(C(=O)Nc2ccc3c(c2)OCCO3)cc2sccc21 | 79* | 74* | 70* | -13 | -5 | 4 | 86* | 85* | 97* | 70* | 74*
O=C(CSc1nc2ccccc2[nH]1)c1c[nH]c2ccccc12 | 3 | -10 | -4 | 26 | 0 | -3 | · | · | · | · | ·
S=C(Nc1ccc2nsnc2c1)N1CCCC1 | 54* | 83* | 57* | -52 | -2 | 11 | 6 | 28 | 24 | 70* | 67*
O=C(CCSc1ccc(F)cc1)NNC(=O)c1ccc([N+](=O)[O-])cc1 | -6 | 20 | -14 | 8 | · | · | · | · | · | · | ·
COC(=O)c1ccc(/C=C/c2ccc3cccc(OC(C)=O)c3n2)cc1 | 91* | 95* | 87* | -397 | 14 | -4 | 79* | 90* | 98* | 86* | 7
COc1ccc(C2=NN(c3ccccc3)C(c3ccc(OC)c(OC)c3)C2)cc1 (stereo unspecified) | -13 | 21 | -2 | -304 | -5 | 4 | · | · | · | · | ·
Oc1cccc2c(NC(=S)Nc3ccc(SC(F)F)cc3)cccc12 | 30 | 85* | 53* | -185 | -1 | 13 | 24 | 20 | 0 | 4 | 10
COc1ccc(S(=O)(=O)N2CCCC(C(=O)N3CCN(Cc4ccccc4)CC3)C2)cc1Cl (stereo unspecified) | · | · | · | 17 | · | · | · | · | · | · | ·
SMILES | SENP7 block | SENP6 inh | SENP8 block-1 | SENP8 block-2 | Platelet DG rel | HSP90 inh | SENP8 conf | SENP6 conf | SENP7 conf | Casp3 SENP sel | SENP luc ctr
CCC(C(=O)Nc1ccc(C(=O)O)cc1NC(=O)C(CC)c1ccccc1)c1ccccc1 (stereo unspecified) | 4 | -61 | -1 | 4 | 10 | -4 | · | · | · | · | ·
COc1ccc(-c2nc3ccc([N+](=O)[O-])cc3[nH]2)cc1 | · | · | · | 13 | 5 | 8 | · | · | · | · | ·
COc1ccc(Cn2c(CCC(=O)NCCC(C)C)nc3ncccc3c2=O)cc1 | -5 | -1 | -14 | -1 | 5 | 2 | · | · | · | · | ·
COc1ccc(C(=O)/C=C(\C)Nc2ccc(NC(C)=O)cc2)cc1 | 11 | 11 | 4 | 21 | -6 | 0 | · | · | · | · | ·
c1ccc2nc3c(nc2c1)[nH]c1ccccc13 | 75* | 29 | 60* | -214 | 5 | -3 | 22 | 71* | 92* | 76* | 15
Cc1ccc(OCCN2CCC2(C)C(=O)NCc2ccc(C(F)(F)F)cc2)cc1 (stereo unspecified) | · | · | · | 13 | · | · | · | · | · | · | ·
O=C(Nc1ccc(N2CCCCC2)cc1)C(Cl)c1ccccc1 (stereo unspecified) | 54* | 61* | 34 | 12 | 5 | 0 | 14 | 15 | 15 | 28 | 26
CC(=O)Nc1ccc(S(=O)(=O)/N=C2\C(=O)c3ccccc3C([O-])=C2n2cc[n+](-c3ccccn3)c2)cc1 | 36 | 77* | 53* | 56* | 2 | 6 | 70* | 88* | 61* | 54* | 4
CSc1ccccc1C(=O)Nc1ccc2c(c1)OCO2 | 3 | -8 | -9 | -1 | -8 | 0 | · | · | · | · | ·
CCN(C(=O)COC(=O)c1nc(Cl)ccc1Cl)C1CCS(=O)(=O)C1 (stereo unspecified) | 0 | -23 | -8 | 15 | 1 | · | · | · | · | · | ·
COc1cccc2sc(Nc3nc(-c4ccccn4)cs3)nc12 | 45 | 65* | 42 | -84 | 0 | -1 | -7 | 56* | 85* | 28 | 12
Cc1ccc(NC(=O)c2ocnc2C)cc1Cl | 83* | 81* | 61* | 14 | 26 | 2 | 76* | 77* | 94* | 83* | 47
COc1ccc(-c2ncn(CCC#N)c2[N+](=O)[O-])cc1 | -2 | 3 | -3 | 6 | -8 | 0 | · | · | · | · | ·
O=C(O)c1ccc(N/N=C/c2ccc(-c3cccc(Cl)c3)o2)cc1 | 13 | 1 | 58* | -449 | -3 | 6 | 82* | 82* | 90* | 7 | 82*
